This is a sample that favours compounds with a hit; in the whole collection about 0.62% have one here.
Rango release inh – qHTS Assay for Inhibitors of RanGTP induced Rango (Ran-regulated importin-beta cargo) - Importin beta complex dissociation. Potency, µM (series often up to 46.1 µM), inactives show top-dose activity change, negative = inhibition. 340,000 tested, 0.071% active. Biochemical FRET Rango-importin beta, RanGTP-induced dissociation. Snurportin-1 (Homo sapiens) + GTP-binding nuclear protein Ran (Homo sapiens) + Importin …; note: potency is the fitted concentration of half-maximal effect; % of control where 0% means no effect; nearly all actives have a fitted effect of over 45% in size
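FRET read at 45 min, room temperature: inhibitors block the CFP/YFP signal rise when RanGTP (0.6 uM Ran, 2 mM GTP, 0.2 uM RCC1) frees Rango (0.1 uM) from importin beta (0.25 uM). Pre-read after 5 min compound exposure flags interference.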
Akt phos inh – HTS Assay for Inhibitors of Akt Phophorylation: Primary Screen. Neuro2A IGF-stimulated pAkt S473 HTRF, 20 min; hits give low values. activity change, % for hits at 50 µM. 360,000 tested, 0.32% active; in the data active = activity change below about -80%; inconclusive = mostly about -51% to -80%; note: % is set by controls: 0 for no effect and ±100 for the full control effect
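Neuro2A cells in DMEM with 0.5% FBS, overnight at 37 deg C, given compound at single 50 µM final, then IGF (6 nM final) for 20 min at 37 deg C. Lysed; phospho-Akt Ser473 by HTRF after 24 h, 665/615 ratio.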
p53 reactivation – qHTS assay for re-activators of p53 using a Luc reporter; Potency, µM (highest dose often 92.2 µM), inactives show at the top dose activity change, positive = activation, hits mostly activators; H1299 p53-A138V BP100-luciferase reporter, luminescence, 24 h; 320,000 tested, 0.063% active; AID 504706, 2011; active = well fitted activation curve with a large enough effect; inconclusive = small, poorly fitted or top-dose-only effect; inactive = no such curve, though single readings can be large or run the other way; note: potency is the fitted concentration of half-maximal effect; % of control where 0% means no effect; nearly all actives have a fitted effect of over 45% in size
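H1299 (p53-null), stable ts p53-A138V + BP100-Luc; 1000 cells/well, Opti-MEM/10% FBS; cpd 4 pt, 1:5; 24 h, 37 deg C, 5% CO2; detection reagent 10 min RT; luminescence.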
Rango-impB inh – qHTS Assay for Inhibitors of Rango (Ran-regulated importin-beta cargo) - Importin beta complex formation; Importin subunit beta-1 (Homo sapiens), Q14974; Rango CFP/YFP FRET sensor + importin beta, 45 min; Potency, µM (series often up to 92.2 µM), for inactives: top-dose inhibition of complex formation; 340,000 tested, 0.031% active; AID 540263, 2011;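 note: potency is the fitted concentration of half-maximal effect; 0% = DMSO wells and 100% = buffer wells lacking importin beta; nearly all actives have a fitted effect of over 15% in size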
Target sequence (Q14974 whole entry, looked up): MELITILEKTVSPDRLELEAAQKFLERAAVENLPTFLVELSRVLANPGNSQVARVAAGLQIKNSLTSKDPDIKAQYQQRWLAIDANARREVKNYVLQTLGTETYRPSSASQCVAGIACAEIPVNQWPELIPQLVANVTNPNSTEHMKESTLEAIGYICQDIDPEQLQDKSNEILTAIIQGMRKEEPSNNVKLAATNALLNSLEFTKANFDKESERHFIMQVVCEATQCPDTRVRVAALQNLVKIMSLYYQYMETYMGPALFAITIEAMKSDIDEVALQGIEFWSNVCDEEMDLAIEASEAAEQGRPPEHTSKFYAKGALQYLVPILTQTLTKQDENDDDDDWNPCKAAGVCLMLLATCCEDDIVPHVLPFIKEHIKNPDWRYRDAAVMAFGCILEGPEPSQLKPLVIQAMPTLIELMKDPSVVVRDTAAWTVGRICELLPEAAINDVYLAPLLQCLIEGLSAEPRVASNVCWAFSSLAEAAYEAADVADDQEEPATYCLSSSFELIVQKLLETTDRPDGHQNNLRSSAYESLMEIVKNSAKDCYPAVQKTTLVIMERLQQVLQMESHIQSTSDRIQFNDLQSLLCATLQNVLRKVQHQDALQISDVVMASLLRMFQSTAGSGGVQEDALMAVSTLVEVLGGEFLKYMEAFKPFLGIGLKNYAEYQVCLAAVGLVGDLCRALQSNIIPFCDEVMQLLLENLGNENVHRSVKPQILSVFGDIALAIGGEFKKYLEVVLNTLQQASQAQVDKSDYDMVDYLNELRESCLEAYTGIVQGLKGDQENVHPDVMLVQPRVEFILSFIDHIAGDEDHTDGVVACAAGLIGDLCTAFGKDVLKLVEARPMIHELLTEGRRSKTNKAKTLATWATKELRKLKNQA
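Inhibition scored from the CFP 486 nm/YFP 530 nm FRET ratio 45 min after adding 0.125 microM importin beta to 50 nM Rango biosensor preincubated 5 min with compound (room temperature, PBS with DTT, Tween-20, BSA). No-importin wells as positive control.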
TSHR antag – Antagonists of the Thyroid Stimulating Hormone Receptor: HTS campaign. TSHR-expressing cells, TSH-stimulated cAMP HTRF, 2 h; hits give low values. 330,000 tested, 0.2% active. Thyrotropin receptor (Homo sapiens), P16473. activity change, negative = inhibition, % at 11.5 µM;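 active = activity change below a set negative limit, meaning inhibition stronger than a set level, cut at about -70% in these data; inconclusive = activity change between two set negative limits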; note: % is set by controls: 0 for no effect and ±100 for the full control effect
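TSHR-expressing cells were treated with compounds, then stimulated with TSH at EC80 (4nM final) for 2 hours at 37 deg C. Cellular cAMP was measured by HTRF competition between lysate cAMP and cAMP-d2 for a cryptate-labelled anti-cAMP antibody.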
* hit, by the source's call; i = inactive; ? = inconclusive; nt = no result shown; [ ] = dose if it differs, or a comment. Unless noted, calls come from the whole dose curve.

SMILES	Rango release inh	Akt phos inh	p53 reactivation	Rango-impB inh	TSHR antag
C=CCOC(=O)C1=C(C)NC(=S)C(C#N)(CC=C)C1c1ccccc1Cl (configuration not stated)	7.7%	i	-3.8%	-0.2%	2.5
Cc1c(Nc2cc(N3CCOCC3)c3nonc3c2[N+](=O)[O-])c(=O)n(-c2ccccc2)n1C	nt	nt	0.2%	nt	1.9
CC(C)(C)OC(=O)NCCc1nnc(S(=O)(=O)Cc2ccc(Cl)cc2Cl)o1	-1.7%	i	-29.7%	-4.4%	-78.1*
COc1ccc(Cl)cc1C(=O)Nc1ccc(NC(C)=O)cc1	1.9%	i	-0.3%	0.3%	5.9
CCN(c1ccccc1)S(=O)(=O)c1ccc(C(=O)Nc2ccncc2)cc1	-14.6%	i	3.6%	-3.1%	-12.9
CCn1c(SCC(=O)Nc2ccccc2C)nnc1-c1ccccc1O	6.7%	i	2.7%	2.6%	-10.4
Cn1nc(C(=O)NCc2ccccn2)c2ccccc2c1=O	2.2%	-93.7%*	-2.9%	-2.4%	0.1
CCOc1ccc(N(CC(=O)N2CCN(c3ccc(F)cc3)CC2)S(=O)(=O)c2c(C)noc2C)cc1	20.7%	i	-8.4%	-2.7%	8.7
COc1ccc2[nH]c3c(NCCC4=CCCCC4)ncnc3c2c1	-0.8%	i	17.9%	-1.2%	-73.5*
COc1ccccc1CNS(=O)(=O)c1ccc(-n2cccn2)cc1	0.7%	i	-5.0%	0.5%	-110.5*
CN(/N=C/c1ccc2c(c1)OCO2)c1ccccc1	3.6%	i	10µM*	1.5%	-7.6
Cc1nn(-c2ccccc2)c(Cl)c1/C=C1\SC(=S)N(CCCCCC(=O)O)C1=O	-6.0%	i	2.4%	-1.1%	-18.8
COc1ccc(CN2CC(C(=O)N3CC(C)CC(C)C3)CC2=O)cc1 (configuration not stated)	2.0%	i	1.3%	3.3%	3.6
CC(C)(C)n1ncc2c(=O)n(CC(=O)c3ccccc3)cnc21	12.1%	-115.4%*	?	-0.4%	18.1
CN1CCN(C(=O)C(C(=O)c2ccc(F)cc2)n2ccccc2=O)CC1 (configuration not stated)	12.2%	-98.9%*	-1.6%	0.5%	33.1
CCOC(=O)N1CCC(NC(=O)c2cc(C(=O)Nc3ccc(S(=O)(=O)N4CCOCC4)cc3)ccc2CO)CC1	?	i	10.5%	-3.9%	-1.9
Cc1ccccc1NC(=O)N1CCCC(c2nc(-c3ccc(C(C)C)cc3)no2)C1 (configuration not stated)	11.6%	i	44.7µM*	-0.5%	-4.4
C/C=C/c1ccc(OCCCNC)c(OC)c1	-11.6%	-118.9%*	2.3%	?	7.0
CC(=O)c1cccc(NC(=O)/C=C/c2ccc([N+](=O)[O-])s2)c1	?	i	10.9%	?	-3.5
COCc1cc(C)nc(SCC(=O)Oc2ccc(Cl)cc2)c1C#N	9.2µM*	i	12.2%	?	4.3
Nn1c(SCC(=O)Nc2ccc(N3CCOCC3)cc2)nnc1-c1cccc(F)c1	-2.4%	i	?	-1.4%	-1.8
Oc1ccc(Oc2ccc3c(C(F)(F)F)cc(C(F)(F)F)nc3n2)cc1	2.3%	-115.6%*	2.0%	1.0%	1.1
Cn1c(C(=O)NCc2cccnc2)cc2sccc21	-11.3%	-83.2%*	-13.0%	-1.9%	2.6
O=C(C/C=N/OCc1ccc(F)cc1Cl)c1cnc(-c2ccccc2)s1	1.7%	-96.9%*	10.8%	-1.6%	0.6
O=C(c1ccco1)N1CCN(c2ccccc2F)CC1	8.8%	-117.2%*	10.4%	-2.6%	2.5
SMILES	Rango release inh	Akt phos inh	p53 reactivation	Rango-impB inh	TSHR antag
Cc1ccc(SC(c2ccc(C)cc2)C(Cn2cncn2)C(=O)c2ccccc2)cc1 (configuration not stated)	4.0%	i	-1.1%	?	-20.8
CN(C)c1ccc(N2C(=NC(=O)COc3ccccc3)SC3CS(=O)(=O)CC32)cc1 (configuration not stated)	-3.4%	i	-1.0%	-0.8%	15.0
Cc1c(NC(=S)NC(=O)c2ccco2)cccc1-c1nc2ncccc2o1	3.2%	i	-3.6%	-2.3%	1.6
O=C(Nc1ccc(S(=O)(=O)Nc2nccs2)cc1)c1cccc(N2C(=O)c3ccccc3C2=O)c1	-18.9%	i	8.3%	?	10.7
COC(=O)CSc1nc2cc3c(cc2cc1C#N)OCO3	-19.7%	i	?	?	-10.7
Cc1cc(-c2ccc(N=Nc3c(S(=O)(=O)O)cc4cc(S(=O)(=O)O)cc(N)c4c3O)c(C)c2)ccc1N=Nc1c(S(=O)(=O)O)cc2cc(S(=O)(=O)O)cc(N)c2c1O	nt	nt	-19.4%	nt	-155.0*
CC1CCN(Cc2c(C(=O)N/N=C/c3cc(Br)ccc3O)nnn2-c2nonc2N)CC1	0.5%	i	17.1%	-4.8%	-3.6
O=C(Nc1nccs1)c1cccc(N2C(=O)C3C4C=CC(C4)C3C2=O)c1 (configuration not stated)	0.0%	i	4.3%	1.9%	-25.9
Cn1c(SCC(=O)NC2CC2)nnc1-c1cccs1	1.2%	i	35.5µM*	-0.8%	-10.3
CC(Sc1nnc(-c2ccc(OC(F)F)cc2)n1N)C(=O)NCC1CCCO1 (configuration not stated)	16.5%	i	-5.0%	-1.8%	-9.0
CCOc1cccc(/C=C(/C#N)c2nc3ccccc3[nH]2)c1OCC(=O)O	3.3%	i	11.9%	?	-1.7
CCCSc1nsc(NC(=O)Nc2ccc(F)cc2F)n1	-8.5%	i	-4.8%	-0.7%	-118.5*
C=CCN1C(=O)c2ccc(C(=O)N3CCN(c4ccccc4OC)CC3)cc2C1=O	8.2%	i	3.2%	0.3%	-4.6
CC(C)Oc1ccc(C(=O)NCCNC(=O)c2ccco2)cc1	9.7%	i	9.3%	-1.5%	-94.4*
COc1ccc(NC(=O)C2CCN(C(=O)C3CC(=O)N(c4ccc(C)cc4)C3)CC2)cc1 (configuration not stated)	0.4%	i	-10.3%	-1.0%	5.3
CC(C)CCNC(=O)C(=O)Nc1ccc2c(c1)N(S(=O)(=O)c1cccs1)CCC2	0.3%	i	-2.0%	?	-21.8
Cn1c(CNC(=O)C(Cc2ccccc2)NC(=O)c2ccccc2)cc(=O)n(C)c1=O (configuration not stated)	11.6%	i	-1.4%	0.3%	-144.3*
Oc1cc(Nc2ccc(N3CCCCC3)cc2)cc2cccnc12	nt	nt	nt	nt	-7.4
CCn1c(CSc2nc3ccccc3s2)nnc1SCC(=O)c1ccc2c(c1)OCCO2	-8.9%	-108.1%*	7.2%	?	-32.1
Cc1cccc(-n2c(O)c(C=NCc3ccccn3)c3ccccc3c2=O)c1	21.2%	i	-8.6%	-1.9%	8.7
CCOC(=O)N1CCN(Cc2ccccn2)CC1	7.5%	-104.7%*	nt	-0.4%	nt
COc1ccc(CCNC(=O)COc2ccc(N(C)S(=O)(=O)c3ccc(C)cc3)cc2)cc1OC	4.3%	i	-0.1%	1.1%	-15.9
Cc1ccccc1OCCCC(=O)NCc1ccco1	-3.8%	-100.9%*	2.9%	-1.4%	-8.3

Source: PubChem (National Center for Advancing Translational Sciences (NCATS))
